# ChEMBL document CHEMBL5308504, “Tm Shift (DSF) assay results for EUbOPEN Chemogenomics Library” (2023)
# Tests used:
# Conditions in all cases: Compound concentration 20.0 uM, Protein concentration 2.0 uM, Result type QC Liability
# [1] = target: Tyrosine-protein kinase ABL1 (Homo sapiens) (UniProt P00519)
# [2] = target: Cyclin-dependent kinase 2 (Homo sapiens) (UniProt P24941)
# [3] = target: Casein kinase I isoform delta (Homo sapiens) (UniProt P48730)
# [4] = target: Glycogen synthase kinase-3 beta (Homo sapiens) (UniProt P49841)
# Glycogen synthase kinase-3 beta (Homo sapiens), sequence (P49841 whole entry, looked up): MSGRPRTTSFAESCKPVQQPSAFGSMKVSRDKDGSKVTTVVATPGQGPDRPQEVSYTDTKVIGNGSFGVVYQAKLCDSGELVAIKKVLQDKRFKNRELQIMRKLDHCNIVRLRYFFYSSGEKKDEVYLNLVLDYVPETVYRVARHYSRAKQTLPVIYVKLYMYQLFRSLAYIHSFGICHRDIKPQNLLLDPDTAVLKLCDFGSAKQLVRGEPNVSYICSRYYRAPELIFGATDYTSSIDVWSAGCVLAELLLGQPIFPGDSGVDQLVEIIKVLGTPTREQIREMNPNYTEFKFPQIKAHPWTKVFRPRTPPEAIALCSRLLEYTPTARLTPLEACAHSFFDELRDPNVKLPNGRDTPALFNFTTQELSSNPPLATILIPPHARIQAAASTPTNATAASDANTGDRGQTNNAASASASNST
# [5] = target: Mitogen-activated protein kinase 1 (Homo sapiens) (UniProt P28482)
# Mitogen-activated protein kinase 1 (Homo sapiens), sequence (P28482 whole entry): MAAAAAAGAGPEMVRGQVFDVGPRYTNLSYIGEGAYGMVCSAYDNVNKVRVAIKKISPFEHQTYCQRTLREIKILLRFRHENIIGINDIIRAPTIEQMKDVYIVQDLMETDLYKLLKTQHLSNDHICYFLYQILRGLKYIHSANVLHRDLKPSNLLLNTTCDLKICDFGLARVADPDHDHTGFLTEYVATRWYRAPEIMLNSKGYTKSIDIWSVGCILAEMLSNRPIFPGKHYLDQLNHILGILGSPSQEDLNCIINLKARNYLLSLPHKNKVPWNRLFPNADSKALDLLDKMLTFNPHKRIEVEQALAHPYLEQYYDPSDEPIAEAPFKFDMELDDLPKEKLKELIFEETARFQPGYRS
# [6] = target: T1, Aurora kinase A (Homo sapiens) (UniProt O14965)
# T1 sequence (whole entry): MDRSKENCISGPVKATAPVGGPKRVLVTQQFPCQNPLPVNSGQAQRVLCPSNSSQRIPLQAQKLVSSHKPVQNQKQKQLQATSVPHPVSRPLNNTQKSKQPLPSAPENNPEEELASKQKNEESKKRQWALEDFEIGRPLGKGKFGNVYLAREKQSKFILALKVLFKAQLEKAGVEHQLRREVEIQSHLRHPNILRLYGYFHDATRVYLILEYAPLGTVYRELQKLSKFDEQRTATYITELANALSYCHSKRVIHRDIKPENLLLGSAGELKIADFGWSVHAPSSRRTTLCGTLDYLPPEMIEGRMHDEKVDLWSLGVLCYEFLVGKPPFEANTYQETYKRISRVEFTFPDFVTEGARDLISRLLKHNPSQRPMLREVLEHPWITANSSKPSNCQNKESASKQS
# Casein kinase I isoform delta (Homo sapiens), sequence (P48730 whole entry, looked up, canonical isoform): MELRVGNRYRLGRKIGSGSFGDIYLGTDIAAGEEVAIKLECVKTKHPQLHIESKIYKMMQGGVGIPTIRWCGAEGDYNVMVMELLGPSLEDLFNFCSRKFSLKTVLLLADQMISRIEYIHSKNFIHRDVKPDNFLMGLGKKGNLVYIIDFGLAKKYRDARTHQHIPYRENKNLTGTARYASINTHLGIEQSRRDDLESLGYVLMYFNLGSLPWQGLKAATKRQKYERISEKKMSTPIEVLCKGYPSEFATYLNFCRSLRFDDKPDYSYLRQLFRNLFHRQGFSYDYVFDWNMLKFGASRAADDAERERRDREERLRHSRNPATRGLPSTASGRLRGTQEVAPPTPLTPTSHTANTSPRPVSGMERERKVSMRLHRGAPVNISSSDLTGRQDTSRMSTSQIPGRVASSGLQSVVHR
# Tyrosine-protein kinase ABL1 (Homo sapiens), sequence (P00519 whole entry): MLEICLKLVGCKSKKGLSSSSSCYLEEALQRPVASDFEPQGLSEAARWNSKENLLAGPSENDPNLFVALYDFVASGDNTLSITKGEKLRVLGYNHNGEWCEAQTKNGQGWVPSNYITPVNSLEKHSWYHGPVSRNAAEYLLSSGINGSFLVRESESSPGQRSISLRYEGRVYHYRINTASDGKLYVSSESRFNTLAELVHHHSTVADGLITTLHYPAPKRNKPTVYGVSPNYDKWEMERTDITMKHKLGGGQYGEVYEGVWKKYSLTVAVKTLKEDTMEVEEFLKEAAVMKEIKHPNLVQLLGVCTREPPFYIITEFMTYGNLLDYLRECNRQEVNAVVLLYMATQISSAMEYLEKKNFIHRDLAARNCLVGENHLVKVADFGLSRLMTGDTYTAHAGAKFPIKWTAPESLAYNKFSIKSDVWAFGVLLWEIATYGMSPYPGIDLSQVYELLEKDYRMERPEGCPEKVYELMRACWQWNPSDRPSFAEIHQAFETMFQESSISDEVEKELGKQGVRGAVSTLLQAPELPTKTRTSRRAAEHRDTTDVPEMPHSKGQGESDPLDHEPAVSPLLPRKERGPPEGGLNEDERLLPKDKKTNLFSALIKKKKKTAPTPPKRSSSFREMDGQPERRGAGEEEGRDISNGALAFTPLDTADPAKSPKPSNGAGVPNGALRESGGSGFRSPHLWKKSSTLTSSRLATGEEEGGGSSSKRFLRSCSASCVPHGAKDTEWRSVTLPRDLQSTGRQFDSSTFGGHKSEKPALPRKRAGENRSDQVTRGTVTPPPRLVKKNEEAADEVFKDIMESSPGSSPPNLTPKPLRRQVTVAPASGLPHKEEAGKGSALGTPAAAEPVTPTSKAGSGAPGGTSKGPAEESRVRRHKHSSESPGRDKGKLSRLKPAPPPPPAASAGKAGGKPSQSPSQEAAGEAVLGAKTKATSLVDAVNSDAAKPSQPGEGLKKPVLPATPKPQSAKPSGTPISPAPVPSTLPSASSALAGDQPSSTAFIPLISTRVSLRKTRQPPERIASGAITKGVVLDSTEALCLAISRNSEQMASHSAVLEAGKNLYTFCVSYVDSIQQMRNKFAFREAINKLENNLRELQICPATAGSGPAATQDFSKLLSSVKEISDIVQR
SMILES,ΔTm [1] [°C],ΔTm [2] [°C],ΔTm [3] [°C],ΔTm [4] [°C],ΔTm [5] [°C],ΔTm [6] [°C]
O=C(CCSCc1ccco1)NNC(=O)N1Cc2ccccc2Oc2ccc(Cl)cc21,0.44,0.06,-8.4,-9.34,0.1,1.12
CCCCC[C@@](C)(O)/C=C/[C@H]1C(=O)CC(O)C1C/C=C\CCCC(=O)O (some centres not stated),-0.65,0.16,-0.52,0.15,-0.04,-0.74
CN(C)CCC[C@@]1(c2ccc(F)cc2)OCc2cc(C#N)ccc21,0.61,0.64,-0.32,-0.03,0.7,-0.23
CN(CC(=O)Nc1ccc(F)c(F)c1F)C(=O)c1ccc2c(c1)OCCO2,0.3,0.89,0.08,-0.75,0.49,-0.17
C=CC(=O)Nc1cccc(C(=O)Nc2ccc(Nc3cc(-c4c(-c5ccc(F)cc5)nc(SC)n4C)ccn3)cc2)c1,2.33,-0.01,3.17,-0.32,0.35,1.08
Cc1cnc(Nc2ccc(C(=O)N3CCN(C)CC3)cc2)nc1N[C@@H]1CCC[C@@H]1C(N)=O,5.89,6.47,0.27,3.07,1.68,14.7
CC1(C)CCN(C(=O)C2CN(c3c4c(nc5ccnn35)CCNCC4)C2)C1,-0.37,0.71,0.26,-0.71,0.08,-0.02
CNC(=O)c1c(F)cccc1Nc1nc(Nc2cc3c(cc2OC)CCN3C(=O)CN(C)C)nc2[nH]ccc12,-0.29,0.06,1.14,-0.64,1,0.07
CCOc1cc(CC(=O)N[C@@H](CC(C)C)c2ccccc2N2CCCCC2)ccc1C(=O)O,-0.58,0.05,-0.05,0.38,-0.15,-0.16
O=C1COc2cc(C(=O)N(Cc3ccc(C(=O)Nc4ccncn4)cc3)C3CC3)ccc2N1,0.5,0.47,-0.01,-0.19,0.31,0.08
CN1CCC(C#N)(NC(=O)[C@@H](NC(=O)N2CCOCC2)C(C)(C)C)CC1,-0.07,0.23,0.3,-0.75,0.52,-0.18
CC1CCN(C(=O)[C@H](CCn2cccc2C#N)NS(=O)(=O)c2cccc3[nH]ccc23)CC1,0.43,0.31,0.54,0.64,0.72,-0.11
CN(C)C/C=C/C(=O)Nc1cc2c(Nc3ccc(F)c(Cl)c3)ncnc2cc1OC[C@@H]1CCCO1,6.89,-0.1,1.15,2.63,-1.79,1.39
O=C(Nc1snnc1C(=O)Nc1ccc(N2CCCC2)cc1)c1cncc(C(F)(F)F)c1,0.66,0.59,1.04,-1.38,0.03,-0.75
O=C(Nc1ccnc(NC(=O)C2CC2)c1)c1c(Cl)cccc1Cl,5.46,6.9,0.54,6.06,0.23,4.28
COc1cc(N(C)c2ccnc3ccc(C(F)(F)F)cc23)cc(OC)c1OC,0.48,-0.12,1.1,-0.36,0.28,-0.2
C[C@@H]1CC(=O)N(C2CC2)N=C1c1ccc(NC(=O)N2Cc3ccncc3C2)cc1,0.36,0.35,0.2,-0.86,0.29,0.22
N#CN1CC[C@@H](C(=O)Nc2nc3c(s2)CN(C(=O)CN=[N+]=[N-])CC3)C1,0.86,0.33,0.49,-0.33,0.62,-0.54
CN(C)C/C=C/C(=O)Nc1cccc(S(=O)(=O)N2CCC(NC(=O)c3n[nH]cc3NC(=O)c3c(Cl)cc(Cl)cc3Cl)CC2)c1,3.66,11.4,2.28,10.9,1.34,2.6
Cc1ccc2c(NS(=O)(=O)c3ccccc3Cl)cccc2c1Oc1ncccc1-c1ccnc(N[C@H]2CCCNC2)n1,1.79,0.86,0.45,-0.76,-1.3,1.28
CC(C=CC1=C(C)CCCC1(C)C)=CC=CC(C)=CC(=O)O,0.39,0.25,0.93,-0.56,0.1,-3.01
CNc1nc(Nc2ccc(C(=O)N3CCOCC3)cc2OC)ncc1Cl,0.4,0.09,-0.01,-0.95,0.36,3.14
CC(=O)O[C@H]1C(=O)[C@@]2(C)[C@H]([C@H](OC(=O)c3ccccc3)[C@]3(O)C[C@H](OC(=O)[C@H](O)[C@@H](NC(=O)c4ccccc4)c4ccccc4)C(C)=C1C3(C)C)[C@]1(OC(C)=O)CO[C@@H]1C[C@@H]2O,0.38,0.99,-0.22,-0.02,0.57,-0.14
N#CC[C@H](C1CCCC1)n1cc(-c2ncnc3[nH]ccc23)cn1,3.71,1.43,2.02,4.04,0.74,5.6

SMILES,ΔTm [1] [°C],ΔTm [2] [°C],ΔTm [3] [°C],ΔTm [4] [°C],ΔTm [5] [°C],ΔTm [6] [°C]
CCS(=O)(=O)Nc1cccc(Oc2cc(F)cc(Nc3ccc(I)cc3F)c2NS(=O)(=O)C2CC2)c1,1.05,0.19,0.44,2.25,-1.88,0.23
NC(=O)c1ccc(-c2nc(-c3ccc4c(c3)OCCO4)c(-c3ccccn3)[nH]2)cc1,1,-0.38,5.39,-0.91,0.36,-1.32
C=C(F)C(=O)N1CCN(c2nc(OC[C@@H]3CCCN3C)nc3c2CCN(c2cccc4cccc(Cl)c24)C3)C[C@@H]1CC#N,-0.03,0.01,0.31,0.36,0.14,-0.49
C[C@@H]1OCC2(CCN(c3cnc(Sc4ccnc(N)c4Cl)c(N)n3)CC2)[C@@H]1N,0.58,0.91,-0.25,0.28,0.06,-0.32
Cc1nc2ccc(Cl)cc2c(-c2ccccc2)c1CC(=O)O,0.63,0.84,0.35,0.14,0.28,0.17
CC(=O)c1c(C)c2cnc(Nc3ccn(C)n3)nc2n(C2CCCC2)c1=O,-0.44,-0.29,-0.59,2.32,0.48,0.47
O=C(NCCN1CCOCC1)c1ccc2nn(CCOc3ccc(Cl)cc3)cc2c1,0.88,0.59,0.35,-0.24,0.56,0.05
COc1cc(C(=O)NCCOCCOCCOCC(=O)N[C@H](C(=O)N2C[C@H](O)C[C@H]2C(=O)NCc2ccc(-c3scnc3C)cc2)C(C)(C)C)ccc1Nc1ncc(C(F)(F)F)c(Oc2cccc3c2C(=O)CC3)n1,-0.62,-0.81,0.41,0,-8.23,1.75
Cc1cc(OCc2nc3ccccc3s2)ccc1NC(=O)Nc1ccc(Cl)c(Cl)c1,0.33,1.38,-0.26,-1.81,-0.19,0.13
CN(CCCCCCC1=C(c2cc(F)cc(F)c2)CCCc2cc(O)ccc21)CCCCS(=O)(=O)CCCC(F)(F)F,-0.9,-0.47,0.28,0,-9.1,0.84
O[C@]1(C(F)(F)F)CCCC[C@H]1Nc1ccc(F)cc1,0.25,1.15,0.07,-0.77,0.26,0.42
COc1cc(C(=O)NC2CCN(C)CC2)ccc1Nc1ncc(C(F)(F)F)c(NCc2ccc(C)cc2N(C)S(C)(=O)=O)n1,0.73,0.29,1.1,-0.29,3.52,5.17
Nc1ncnc2c1c(COc1cccc(Cl)c1)nn2C1CCOCC1,1.95,0.26,3.79,0.11,0.21,-4.79
CC[C@@H](Nc1c(C#N)c(-c2ccc(-c3cccc(C)c3F)cc2)nc2cnccc12)C(=O)O,1.07,-0.82,-0.63,0.06,-0.07,5.1
CCc1nc(-c2cccc(C)c2)c(-c2ccncc2)s1,1.94,-0.27,3.88,3.39,0.28,-0.09
CC(C)N1CCN(Cc2cnc(-c3cc(-c4cccc5[nH]ccc45)cc4[nH]ncc34)o2)CC1,2.44,0.6,1.32,3.63,0.24,4.96
Cc1nn(-c2nc3ccc(Cl)c(Cl)c3[nH]2)c(O)c1C1OC(=O)c2ccccc21 (configuration not stated),-0.04,2.69,-0.14,0.53,0.2,0.71
CO[C@H]1CC[C@H](N(c2cc(F)c(Oc3ncc(Cn4nccn4)cc3C(F)(F)F)cc2C(=O)O)C(=O)[C@H]2CC[C@H](C)CC2)CC1,-0.55,-0.98,-0.04,-1.43,0.48,-0.75
COc1ccccc1-c1cc(Nc2cccc(CS(N)(=O)=O)c2)ncn1,2.06,2.08,-0.11,4.1,-0.04,0.53
Nc1ncnc2c1ccn2[C@@H]1O[C@H]([C@@H](O)c2ccccc2)[C@@H](O)[C@H]1O,0.21,0.7,0.65,-0.88,0.25,-1.22
CCCCCNC(=O)N1CCC(CN(Cc2ccc(Cl)cc2)Cc2ccc([N+](=O)[O-])s2)C1 (configuration not stated),0.03,0.81,0.7,-1.49,0.03,-0.9
CCc1ncnc(N2CCN(C(C)=O)CC2)c1C#Cc1ccc(N)nc1,0.27,0.16,1.03,-0.12,0.42,-0.14
Cc1ccccc1Oc1cc(-n2c(=O)cc(C(F)(F)F)[nH]c2=O)c2ccccc2c1Cl,-0.09,0.61,0.85,-1.52,-0.82,-1.95
